Assay outcomes from PubChem BioAssay.
Rab9 prom act: Rab9 promoter activation | Huh7 Rab9 promoter-luciferase reporter, luminescence, 24 h | Potency, µM (top dose mostly 9.22 µM), without a hit: at the highest dose activation, negative = inhibition, actives largely listed as activators | AID 485297 | hit rate 2.8% among 320,000; further: % of control where 0% means no effect; nearly all actives have a fitted effect of over 60% in size
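Measured in stably transfected Huh7 cells bearing a Rab9 promoter–luciferase construct: 24 h compound treatment at 37 °C, followed by luminescence detection.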
ELG1 genotox: induces genotoxicity in HEK293T cells with luciferase-tagged ELG1; hit rate 1.3% among 330,000; Potency, µM (top dose mostly 46 µM), without a hit: at the top dose activity change, positive = activation, most hits filed as activators; HEK293T ELG1-luciferase reporter, luminescence, 16 h; further: % of control where 0% means no effect; nearly all actives have a fitted effect of over 60% in size
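DMSO vehicle served as control against compound-treated ELG1-luciferase HEK293T cells; exposure lasted 16 hr at 37 °C and 5% CO2, followed by ONE-Glo luminescence detection after 30 min.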
FLuc modulator: counter-screen for miR-21 project: firefly luciferase inhibitors or activators. P08659. purified FLuc, Km substrates, luminescence inhibition. Potency, µM (doses to about 57.5 µM), for the others: at the top dose activity change, negative = inhibition, usual class: inhibitors. hit rate 6.9% among 360,000. AID 588342;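 further: plate controls were vehicle for no effect and reference inhibitor for full effect; nearly all actives have a fitted effect of over 55% in size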
Target sequence (P08659 whole entry, looked up): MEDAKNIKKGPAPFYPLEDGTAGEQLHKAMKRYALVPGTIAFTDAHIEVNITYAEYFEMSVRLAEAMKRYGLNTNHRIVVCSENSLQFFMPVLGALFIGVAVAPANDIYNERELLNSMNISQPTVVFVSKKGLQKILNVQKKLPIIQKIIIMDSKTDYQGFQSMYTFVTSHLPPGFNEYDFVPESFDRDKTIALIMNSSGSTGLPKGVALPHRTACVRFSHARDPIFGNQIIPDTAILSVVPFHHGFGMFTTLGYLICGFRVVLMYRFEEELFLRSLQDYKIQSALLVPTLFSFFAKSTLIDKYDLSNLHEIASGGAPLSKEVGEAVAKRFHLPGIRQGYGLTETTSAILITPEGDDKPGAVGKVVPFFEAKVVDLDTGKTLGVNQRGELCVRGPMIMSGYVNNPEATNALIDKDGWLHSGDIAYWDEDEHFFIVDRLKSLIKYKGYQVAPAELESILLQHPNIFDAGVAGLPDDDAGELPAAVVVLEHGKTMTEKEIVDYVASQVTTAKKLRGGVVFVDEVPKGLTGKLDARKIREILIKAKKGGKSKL
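Purified P. pyralis luciferase, 10 nM final, with Km-level 10 uM D-luciferin and 10 uM ATP in 50 mM Tris acetate pH 7.5, 10 mM Mg acetate, 0.01% Tween-20, 0.05% BSA; 6-point qHTS titration about 60 µM downward; luminescence read.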
NPC1 promoter act: NPC1 promoter activation; Huh7 NPC1 promoter luciferase reporter, 24 h; Potency, µM (top dose mostly 9.22 µM), for inactives: at the top dose activation, hits mostly activators; hit rate 2.4% among 320,000; AID 485313; further: % of control where 0% means no effect; nearly all actives have a fitted effect of over 60% in size
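Luminescence read-out of NPC1 promoter-driven luciferase in stably transfected Huh7 cells; compounds delivered in DMSO and left 24 h at 37C, 5% CO2, qHTS titration format.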
Luc counter: Kinase-Glo luciferase inhibition (counter-screen); hit rate 0.28% among 200,000; Q27757; Potency, µM (highest dose often 38.3 µM), without a hit: at the highest dose activity change, negative = inhibition, actives largely listed as inhibitors; Kinase-Glo luciferase, ATP luminescence, 8 min; further: on the % scale 0 is the no-effect control and ±100 the full control effect; nearly all actives have a fitted effect of over 60% in size
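Luminescence was the read-out, taken after 8-minute incubation at ambient temperature. Luciferase turned over luciferin with 10 uM ATP in imidazole pH 7.2 buffer containing KCl, MgCl2, Tween 20 and BSA.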
SMN2 splice enh: SMN2 splice variant enhancement. HEK293 SMN2-luciferase splicing reporter, luminescence, 30-36 h. Potency, µM (highest dose often 46.1 µM), without a hit: at the highest dose activity change, positive = activation, usual class: activators. hit rate 2.8% among 210,000. AID 1458; further: % of control where 0% means no effect; nearly all actives have a fitted effect of over 55% in size
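qHTS luciferase splicing reporter: luminescence rises when SMN2 exon 7 is included in transfected HEK293 cells. Compound exposure lasted 30-36 h at 37C, with 4.5 mM final sodium butyrate as control, followed by a ONE-Glo read.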
* = called active by the depositor; ? = inconclusive; / = no result given; ! = a repeat was not active; [ ] = another dose, or the depositor's remark. This is a sample that favours compounds with a hit; in the whole collection about 7.5% have one here. The call rests on the fitted dose curve; in most records, active means well fitted curve in the direction sought with a large enough effect; inconclusive means small, poorly fitted or top-dose-only effect, or another doubt; inactive means no such curve, though single readings can be large; an effect the other way counts as inactive or inconclusive. Potency means the concentration at half of the fitted maximal effect.

SMILES	Rab9 prom act	ELG1 genotox	FLuc modulator	NPC1 promoter act	Luc counter	SMN2 splice enh
CCCC(=O)Nc1cc(C)c(NC(=O)c2ccccn2)cn1	?	3.9%	-19.0%	24.0%	-8.5%	7.9%
CCS(=O)(=O)N1CCC(c2nc(-c3ccc(C)cc3)no2)CC1	?	10.4%	15.1µM*	?	1.7%	-25.9%
CN(CCCS(=O)(=O)[O-])c1ccc(/C=C/c2ccc3ccccc3[n+]2C)cc1	-3.4%	-0.6%	-11.3%	-4.7%	/	/
N#C/C(=C/c1ccc(N2CCOCC2)o1)c1ccc(Cl)cc1	2.82µM*	?	8.49µM*	3.55µM*	-1.3%	?
CCOC(=O)c1c(C)[nH]c(C)c1S(=O)(=O)N(C)CC(=O)Nc1cc(Cl)ccc1C	/	/	-2.0%	/	/	/
CC(=O)Nc1ccc(NC(=O)c2cc(-c3cc(C)cc(C)c3O)n[nH]2)cc1	2.8%	-7.1%	3.38µM*	8.3%	/	/
Clc1cccc(-c2ccc(C=Nc3ccc(N4CCOCC4)cc3)o2)c1Cl	-0.2%	0.8%	3.38µM*	1.0%	-13.4%	/
O=C1N=C(N2CCOCC2)S/C1=C\c1cccnc1	-2.8%	-0.4%	-2.3%	-3.5%	-3.7%	-3.8%
O=C(N/N=C/c1ccccc1[N+](=O)[O-])c1cccs1	2.51µM*	?	6.75µM*	?	/	/
c1cncc(-c2nnc(-c3ccco3)o2)c1	-5.6%	?	-0.4%	-2.2%	-1.0%	22.4%
O=C(Nc1nnc(S(=O)(=O)N2CCCCCC2)s1)c1ccccc1F	19.4%	10.5%	16.9µM*	21.9%	/	/
COC(=O)c1ccc(/C=C/C(=O)OCC(=O)Nc2sccc2C(N)=O)cc1	/	-15.6%	/	/	/	/
C[C@]12CC[C@H]3c4ccc(O)cc4CC[C@@H]3[C@H]1CC[C@@H]2OP(=O)(O)O	/	/	/	/	-1.3%[7.66 µM]	2.0%[9.22 µM]
CC(Oc1ccccc1F)C(=O)NCC1(N2CCOCC2)CCCCC1 (stereo unspecified)	/	/	-6.2%	/	/	/
O=C(N/N=C/c1ccc(-c2cccc(C(F)(F)F)c2)o1)c1ccccc1Br	1.2%	-1.0%	21.3µM*	7.7%	-0.3%	-25.1%
CS(=O)(=O)c1ccc2nc(NC(=O)Oc3ccccc3)sc2c1	-3.9%	3.6%	?	2.2%	-6.2%	9.1%
Cc1ccnc(NCc2ccc(Br)cc2)c1	11.8%	0.1%	?	22.5%	/	/
CCOP(=O)(OCC)C1NC(=O)N(c2ccccc2)C1=O (stereo unspecified)	-6.2%[1.84 µM]	2.1%	3.6%	-2.3%	/	/
O=C(COC(=O)Cn1cc(C(F)(F)F)ccc1=O)Nc1ccccc1	-2.9%	-0.1%	6.1%	-3.7%	/	/
COc1cccc(CN(C)C(=O)Nc2cccc(C(F)(F)F)c2)c1OC	-0.4%	0.3%	3.7%	-0.8%	6.2%	-4.7%
Cc1cc(C(=O)CN2C(=O)NC(C)(c3ccccc3)C2=O)c(C)n1CC1CCCO1 (stereo unspecified)	1.5%	1.0%	16.9µM*	10.3%	2.2%	19.4%
CCCC(=O)Nc1nnc(S(=O)(=O)N2CCCCCC2)s1	-1.2%	-3.2%	10.7µM*!	-1.6%	/	/
Brc1ccc(-c2noc(CCc3ccccc3)n2)o1	19.5%	15.4%	23.9µM*	19.0%	2.6%	18.1%
Cc1cc(=O)n2nc(N3CCC(C(=O)Nc4ccc(Br)c(C)c4)CC3)sc2n1	/	/	-1.2%	/	/	13.2%
Cc1noc(C)c1S(=O)(=O)N1CCCN(C(=O)/C=C/c2ccccc2F)CC1	-2.9%	-0.6%	-0.2%	-0.9%	/	/
SMILES	Rab9 prom act	ELG1 genotox	FLuc modulator	NPC1 promoter act	Luc counter	SMN2 splice enh
CCOc1ccc(OCc2ccc(C(=O)N/N=C(\C)c3ccccn3)cc2)cc1	-9.3%	?	12µM*	-1.9%	-0.4%	-84.3%
C(=N\NC1=Nc2cccc3cccc1c23)/c1ccccn1	-23.0%	?	1.51µM*	-34.4%	-3.4%	-44.3%
CSCC[C@H](NC(=O)[C@@H]1CSC2c3ccccc3C(=O)N21)C(=O)N1CCC[C@H]1CO (stereo partly specified)	-0.7%	2.5%	1.7%	-2.2%	/	/
O=c1cc(-c2ccc(O)cc2)oc2ccc3ccccc3c12	?	?	0.0675µM*	0.891µM*	/	/
O=C(NCC1CCCO1)c1cc2ccccc2cc1O (stereo unspecified)	?	15.4%	23.9µM*	?	/	/
N#Cc1ccc(CN2CC3(CCN(C(=O)c4cccc(F)c4)CC3)C2)cc1	/	/	/	/	-3.3%	-26.3%
COc1ccc(S(=O)(=O)Nc2cc3c4c(c2)CCC(=O)N4CCC3)cc1C	0.0%	0.7%	-1.9%	-4.7%	/	/
O=C(O)Cc1ccc(NC(=O)C(c2ccccc2)c2ccccc2)cc1	-4.9%	-0.3%	-1.7%	-0.7%	-1.0%	/
Cc1nnc2c3cnn(-c4ccc(Cl)cc4)c3ncn12	?	20.6µM*	?	?	-4.0%	-8.4%
O=C(Nc1ccc(C(=O)O)cc1)/C(=C\C=C\c1ccccc1)NC(=O)c1ccccc1Br	3.16µM*	0.6%	0.169µM*	2µM*	/	/
CCOC(=O)CSc1ncnc2c1cnn2-c1ccc(Cl)cc1	4.5%	17.2%	9.53µM*	13.5%	1.1%	7.1%
COc1ccc(CCN2CCCC(CN(C)C(=O)c3ccoc3)C2)cc1 (stereo unspecified)	2.24µM*	16.4µM*	15.1µM*	2.51µM*	/	/
Cc1ccc(-c2nc(S(=O)(=O)c3ccc(C)cc3)c(N(C)C)o2)cc1	2.5%	-1.4%	1.8%	?	/	/
COC(=O)c1c(-c2ccc(Cl)cc2)noc1N1CCN(c2cccc(C)c2C)CC1	/	/	7.0%	/	/	/
CC(C)(C)c1ccc(C(=O)Nc2sc3c(c2C(=O)O)CCC3)cc1	-17.8%	-5.9%	10.7µM*	-15.0%	-1.0%	/
Cc1cc(C)cc(NC(=O)N2CCC(CN3CCc4ccccc4C3)CC2)c1	/	/	-2.5%	/	/	/
CCCSc1nc2sc3c(c2c(=O)n1-c1ccc(C)c(Cl)c1)CCN(C(C)=O)C3	/	/	1.4%	/	/	-10.4%
CN(C)c1cccc(/C=C(\C#N)c2ccccc2)c1	0.501µM*	4.11µM*	1.2µM*	?	/	/
Cc1nn(C)c(Cl)c1/C=N/OC(=O)c1ccc(F)cc1	0.5%	0.5%	16.9µM*	-2.1%	-0.6%	9.4%
COc1cccc(NC(=O)c2oc3ccccc3c2NC(=O)c2ccc3c(c2)OCO3)c1	28.3%	-6.8%	2.69µM*	15.6%	-29.0%	0.8%
C=Cc1ccc(Cn2c(C)c(CNCc3ccc(SC)cc3)c(C(=O)O)c2C)cc1	/	/	-9.8%	/	/	1.8%
COc1ccc(N2Cc3ccccc3C2)cc1Cl	?	20.6µM*	?	18.6%	-4.2%	?
CCSc1nnc(NC(=O)c2cnccn2)s1	-0.8%	9.4%	2.3%	8.4%	-2.6%	19.0%
Cc1[nH]n(C(N)=S)c(=O)c1N=Nc1cc(C(F)(F)F)ccc1Cl	-9.5%[1.84 µM]	-12.6%	-15.7%	-0.3%	/	/
